Experimental data: a collection of fitness landscapes (doi:10.1016/j.celrep.2020.107928)
The full ranking holds about 81,000 sequences; the median of “one-hybrid fitness for binding NBS DNA” is about -0.1, and the highest 2% start at about 0.36. For the sample, the highest values were picked, then their nearest neighbours and some sequences at random.

B1: Caulobacter ParB omega fusion; a variant is named by its letters at X, in order, B8GW30 (parent)
chain: MESVVVGEPGMSEGRRGLGRGLSALLGEVDAAPAQAPGEQLGGSREAPIEILQRNPDQPRRTFREEDLEDLSNSIREKGVLQPILVRPSPDTAGEYQIVAGERAWRAAQRAGLKTVPIMVRELDDLAVLEIGIIENVQRADLNVLEEALSYKVLMEKFERTQENIAQTIGKSXSHVANXMRLLXLPDEVQSYLVSGELTAXHARAIAAAADPVALAKQIIEGGLSVRETEALARKAPNLSAGKSKGGRPPRVKDTDTQALESDLSSVLGLDVSIDHRGSTGTLTITYATLEQLDDLCNRLTRGI

Variants of: B1
Experiment: one-hybrid fitness for binding NBS DNA (the Noc-binding site; scaled: cognate 1, non-cognate 0); higher = stronger binding
Conditions: with NBS DNA site
Method in brief: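 Fitness is the rescaled log change in variant-to-wild-type read ratio, measured by Illumina sequencing of plasmids before and after bacterial one-hybrid selection. The scale puts cognate at 1 and non-cognate at 0. Selection of Caulobacter ParB libraries, four specificity codons randomised, took place in E. coli USO with a HIS3 reporter, site 19 bp from the promoter, over 48 hours at 37°C on M9-minus-histidine with 0.1 mM IPTG and 5 mM 3-AT.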

Variant | one-hybrid fitness for binding NBS DNA
LLMQ | ≤ 0.2
CKKG | ≤ 0.2
RRKS | 0.68
RRVN | 0.238
RRVP | ≤ 0.2
RCKN | 0.27
RRKE | 0.214
RRYF | ≤ 0.2
RRKN | 0.646
RRRF | 0.442
RRKP | 0.379
RRDF | ≤ 0.2
RRKD | 0.226
RRYP | ≤ 0.2
TKMW | ≤ 0.2
MWVR | ≤ 0.2
CLAT | ≤ 0.2
TSDV | ≤ 0.2
AMPA | ≤ 0.2
PHPV | ≤ 0.2
QICI | ≤ 0.2
IYNQ | ≤ 0.2
TYVC | ≤ 0.2
YDYM | ≤ 0.2

Variant | one-hybrid fitness for binding NBS DNA
LLAR | ≤ 0.2
RSKY | 0.29
RRKF | 0.484
RRKY | 0.79
RRVF | ≤ 0.2
RCKF | ≤ 0.2
RRKL | 0.259
RRVK | ≤ 0.2
RCKK | 0.248
RRVH | 0.321
RRVY | 0.301
RRKK | 0.438
RRKH | 0.798
SCIR | ≤ 0.2
RESS | ≤ 0.2
WPIG | ≤ 0.2
WPLC | ≤ 0.2
PERM | ≤ 0.2
FMPK | 0.314
RISS | 0.358
SLQG | ≤ 0.2
DCLR | ≤ 0.2
PTRA | ≤ 0.2
RWVV | ≤ 0.2

Variant | one-hybrid fitness for binding NBS DNA
QWNR | 0.304
QMMQ | ≤ 0.2
CVMR | ≤ 0.2
TNHL | ≤ 0.2
ESDR | ≤ 0.2
LVTW | ≤ 0.2
PNSF | ≤ 0.2
LPGR | ≤ 0.2
QLIH | ≤ 0.2
RRDM | ≤ 0.2
RRVG | 0.298
RRNM | 0.428
RRKG | 0.461
RCKG | ≤ 0.2
RCNM | ≤ 0.2
YVLT | ≤ 0.2
LIAF | ≤ 0.2
KLGG | ≤ 0.2
ELRQ | ≤ 0.2
RSSE | ≤ 0.2
GPWL | ≤ 0.2
QSGA | 0.291
QAGA | 0.221
QLGA | ≤ 0.2

Variant | one-hybrid fitness for binding NBS DNA
QRGA | 0.653
QHGA | 0.208
QCGA | 0.364
PSYL | ≤ 0.2
ACER | ≤ 0.2
PNTQ | ≤ 0.2
RLFR | 0.247
RHAR | 0.427
RAAR | 0.385
RHAD | ≤ 0.2
RHFR | 0.206
RAAN | ≤ 0.2
RLAR | 0.42
RIFR | 0.243
RLAN | ≤ 0.2
RIAR | 0.384
RIAN | ≤ 0.2
RAFR | 0.27
RMFS | 0.221
FGDR | ≤ 0.2
GIAC | ≤ 0.2
MKIR | ≤ 0.2
FHKW | ≤ 0.2
PVKH | ≤ 0.2

Variant | one-hybrid fitness for binding NBS DNA
TANL | ≤ 0.2
VPPG | ≤ 0.2
KWAS | ≤ 0.2
RCAR | 0.529
RFAR | 0.242
RPAR | ≤ 0.2
RSAH | ≤ 0.2
RSFR | 0.28
RSAR | 0.438
PHEL | ≤ 0.2
IQNS | ≤ 0.2
WRET | ≤ 0.2
AVER | ≤ 0.2
TMML | ≤ 0.2
YKDT | 0.385
YKDN | ≤ 0.2
YKYR | ≤ 0.2
YKDR | 0.512
YKYT | ≤ 0.2
YKDS | 0.297
YKNT | ≤ 0.2
YKDH | 0.692
YKNR | ≤ 0.2
PGCP | ≤ 0.2

Variant | one-hybrid fitness for binding NBS DNA
ARAS | ≤ 0.2
RMPC | ≤ 0.2
IYSS | ≤ 0.2
KREW | ≤ 0.2
VDGI | ≤ 0.2
QVNY | ≤ 0.2
CDAR | ≤ 0.2
CPEM | ≤ 0.2
GLTI | ≤ 0.2
PMWG | ≤ 0.2
RFKT | 0.512
RFVT | ≤ 0.2
RAKN | ≤ 0.2
RAVT | 0.237
RMKM | 0.216
RMKT | 0.606
RSKT | 0.618
RSVT | 0.238
RSKP | ≤ 0.2
RAKT | 0.623
NFKT | ≤ 0.2
RMVT | 0.296
PIPI | ≤ 0.2
SQAS | ≤ 0.2

Variant | one-hybrid fitness for binding NBS DNA
ERWR | ≤ 0.2
DMMR | ≤ 0.2
DFLL | ≤ 0.2
AIKF | ≤ 0.2
LHHN | ≤ 0.2
WGHS | ≤ 0.2
RCSQ | ≤ 0.2
RIVT | 0.243
RIKN | ≤ 0.2
RPKT | ≤ 0.2
REKT | ≤ 0.2
RHKT | 0.578
RHKD | ≤ 0.2
RIKT | 0.623
RHVT | ≤ 0.2
RCKT | 0.653
HNER | ≤ 0.2
YSVR | ≤ 0.2
NNAI | ≤ 0.2
ECLL | ≤ 0.2
LKEG | ≤ 0.2
QCAT | 0.533
QLFT | 0.289
QLAT | 0.396

Variant | one-hybrid fitness for binding NBS DNA
QIAT | 0.28
QSAT | 0.395
QSAP | ≤ 0.2
QAFT | 0.326
QAAH | ≤ 0.2
QSAN | ≤ 0.2
QPAT | ≤ 0.2
QLAH | ≤ 0.2
QAAT | 0.401
DLIW | ≤ 0.2
GYPG | ≤ 0.2
MTVA | ≤ 0.2
ELQY | ≤ 0.2
NMPC | ≤ 0.2
YMLA | ≤ 0.2
PNNH | ≤ 0.2
STTR | ≤ 0.2
GQTC | ≤ 0.2
PTRL | ≤ 0.2
ITAS | ≤ 0.2
QHAD | ≤ 0.2
QHFT | 0.312
QHAT | 0.41
IDNR | 0.348

Variant | one-hybrid fitness for binding NBS DNA
HTGM | ≤ 0.2
DSKV | ≤ 0.2
QRAF | 0.302
QSFS | 0.256
QRAP | 0.264
QRAS | 0.684
QRAD | 0.25
QPFS | ≤ 0.2
QCFS | 0.397
QSAS | 0.356
QPAS | ≤ 0.2
QRAH | 0.583
QCAS | 0.451
QRAE | 0.332
LCKS | ≤ 0.2
STRH | ≤ 0.2
SLSS | ≤ 0.2
AMPP | ≤ 0.2
HDRS | ≤ 0.2
NECS | ≤ 0.2
AAGK | ≤ 0.2
QPEY | ≤ 0.2
QRFQ | 0.226
QCAC | ≤ 0.2

Variant | one-hybrid fitness for binding NBS DNA
QCAQ | ≤ 0.2
QRAC | 0.391
QRFC | 0.289
QRFS | 0.597
QRFP | 0.201
QRFD | ≤ 0.2
QRFM | 0.22
QRAQ | 0.412
QCAM | ≤ 0.2
QRAM | 0.404
QSIQ | ≤ 0.2
KPVS | ≤ 0.2
YYMR | ≤ 0.2
RFQM | ≤ 0.2
GDHK | ≤ 0.2
LAMD | ≤ 0.2
SSIR | ≤ 0.2
QRFN | 0.353
QRAN | 0.39
QCAN | ≤ 0.2
RCKY | 0.318
RKRY | 0.366
RKDY | ≤ 0.2
RKVS | 0.426

Variant | one-hybrid fitness for binding NBS DNA
RKKY | 0.38
RKVY | ≤ 0.2
RKVD | ≤ 0.2
RKVN | ≤ 0.2
RKKP | ≤ 0.2
RKKS | 0.653
RKYY | ≤ 0.2
RKKD | ≤ 0.2
HLAI | ≤ 0.2
KRLI | ≤ 0.2
TRHK | ≤ 0.2
TTRF | ≤ 0.2
RAYA | ≤ 0.2
ISTD | ≤ 0.2
AALA | ≤ 0.2
TDSY | ≤ 0.2
AIFT | ≤ 0.2
PYDR | ≤ 0.2
VNLC | ≤ 0.2
PDQF | ≤ 0.2
RKKN | 0.252
RKKH | 0.465
RKVH | 0.211
LEGG | ≤ 0.2

Variant | one-hybrid fitness for binding NBS DNA
TKHA | ≤ 0.2
QTGC | 0.246
QTGS | 0.557
QTGD | ≤ 0.2
QTGH | 0.424
QTGN | 0.255
QTGP | ≤ 0.2
LWYM | ≤ 0.2
PADY | ≤ 0.2
QSRS | 0.64
QCPS | 0.299
QCYS | 0.432
QCDS | 0.28
CWIG | 0.406
QSIS | 0.232
QPYS | ≤ 0.2
QCIS | 0.364
CWIS | ≤ 0.2
QSPS | ≤ 0.2
QSYS | 0.337
CWRG | ≤ 0.2
PLRP | ≤ 0.2
SMYN | ≤ 0.2
RGCR | ≤ 0.2

Variant | one-hybrid fitness for binding NBS DNA
TCIC | ≤ 0.2
TTYN | ≤ 0.2
TLLD | ≤ 0.2
KIRT | ≤ 0.2
QCRS | 0.748
QCRP | 0.352
QPRS | ≤ 0.2
RFTS | 0.285
RLTS | 0.396
RATH | ≤ 0.2
RPTS | ≤ 0.2
RCTS | 0.516
RLTH | ≤ 0.2
RTTP | ≤ 0.2
RTTH | 0.24
RLTP | ≤ 0.2
RATS | 0.433
RTTS | 0.484
RATD | ≤ 0.2
